# Assay results: PubChem BioAssay (NCI)
# The panel holds about 83,000 compounds, 20% with a hit somewhere; the sample as a whole holds those more often.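 Values shown are percent growth following 48 h exposure of cells in 96-well plates to a single concentration of compound; below 10 was considered active.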 Values without a mark were called inactive. Calls of active or inactive are those of the source.
# Tested on: HL-60(TB) leukemia
# Assay: NCI-60 one-dose screen, 48 h (100 = growth as untreated, 0 = no growth, -100 = all killed)
# Conditions: 10 µM unless noted
row,SMILES,growth
1,CCCCCCCCCCSC(=N)N (tested in a mixture with another compound),62.8%
2,COc1cc2cc3c(nc2cc1OC)CCN3Cc1ccc(NC(=O)c2ccc(Cl)c(C(F)(F)F)c2)cc1,99.5%
3,CCN(CC)CCN1C(=O)c2c(c3c4ccccc4[nH]c3c3[nH]c4ccccc4c23)C1=O,98.7%
4,COc1ccc2c(c1)CC/C(=C\c1cncc(Br)c1)C2=O,100%
5,O=C(Oc1ccccc1)c1ccccc1Cl,76.4%
6,Nc1nc(N)c2c(n1)NC(c1cccc(Nc3ccnc4cc(C(F)(F)F)ccc34)c1)CC(c1ccc(F)cc1)=N2 (centres undefined),17.8%
7,COc1cc2cc(NCc3ccc(OC(F)F)cc3)nc(C)c2cc1OC,38.7%
8,CC[C@@]1(OC(=O)CN(C)C)C(=O)OCc2c1cc1n(c2=O)Cc2cc3c(N)cccc3nc2-1,-2.25% (active)
9,COc1ccc2c(-c3ccc(F)cc3)c(C#N)c(=NC(C)=O)oc2c1,-17.4% (active)
10,C=C1C(=O)O[C@H]2[C@H]1CC/C(C=Nc1c(N)cc(C(F)(F)F)cc1C(F)(F)F)=C\CC[C@@]1(C)O[C@@H]21,-24.9% (active)
11,C=C1C(=O)O[C@H]2[C@H]1CC/C(COC(=O)NCc1cn(C)c3ccccc13)=C\CC[C@@]1(C)O[C@@H]21,-48.5% (active)
12,COc1ccc(NC(=O)c2sc3nc(C)c(C(=O)c4ccc(OC)cc4)cc3c2N)cc1,6.31% (active)
13,N#Cc1c(-c2ccc(F)cc2)nc(N=Nc2c(O)[nH]c3ccccc23)nc1N1CCOCC1,101%
14,CCOC(=O)C1CCN(S(=O)(=O)/N=C2/NC(=O)NC2=C(Cl)Cl)CC1,-45.9% (active)
15,CCOC(=O)CC1CSC(Nc2ccccc2)=N1 (centres undefined),102%
16,O=C(CSc1nc2ccccc2[nH]1)Nc1cccc(Cl)c1,102%
17,COc1ccc(CCN2C(=O)/C(=C/c3ccc(C4Oc5ccccc5C5CC(c6cccc(OC)c6)=NN54)cc3)SC2=S)cc1 (centres undefined),99.5%
18,CC(C)(C)n1cc(-c2ccnc(NCCCNS(=O)(=O)c3ccc(Br)cc3)c2)c(-c2cccc(O)c2)n1,3.72% (active)
19,CCCCn1c(=O)c(-c2cc(-c3ccc(Cl)cc3)nc(-c3ccc(Cl)cc3)c2)cc2cc(C)ccc21,100%
20,Nc1cc2nc3ccccc3oc-2cc1=O,16.2%

row,SMILES,growth
1,Cc1nnc(-c2cc3c(ccc4ccccc43)oc2=O)c2cn(-c3ccc(Cl)cc3)nc12,84.4%
2,Nc1ncc(C#Cc2cncc(NC(=O)c3cccc(C(F)(F)F)c3)c2)c2cccnc12,33.2%
3,Cc1ccc(C(=O)N/N=C/c2ccc3c(c2)OCO3)cc1,90.4%
4,CCOC(=O)n1cc(-c2nonc2-c2cn(C(=O)OCC)c3ccc(Br)cc23)c2ccccc21,93.9%
5,COc1cccc(-c2nc3occn3c2-c2ccnc(NCCCNS(=O)(=O)c3ccc(C(F)(F)F)cc3)n2)c1,116%
6,CNC(=O)c1cn2c3c(c(N4CCN(C)CC4)c(F)cc3c1=O)OC[C@@H]2C,99.3%
7,COc1cc(C2CC(c3ccc(N(C)C)cc3)=NN2C(C)=O)cc(OC)c1OC (centres undefined),-3.98% (active)
8,COc1cc(OC)cc(-c2ccc(-c3ccc(C(=N)N)cn3)s2)c1,-25.4% (active)
9,CCCCCCNC(=O)Oc1ccc(/C(=C(/C)Cc2ccc(OC)cc2)c2ccc(OCCN(C)C)cc2)cc1,47.4%
10,C=C(C)C(=O)Nc1ccc(NC(C)C)cc1,129%
11,COc1cc(Nc2ccnc(NCCCNc3ccnc4cc(Cl)ccc34)n2)cc(OC)c1,-76.9% (active)
12,COc1ccc(NC(=O)c2cccc(C3CCc4c(cc(OC)c(OC)c4OC)O3)c2)cc1 (centres undefined),-8.38% (active)
13,CNC(=O)c1cc(Oc2ccc(NC(=O)Nc3ccc(Cl)c(OC(F)(F)F)c3)c(F)c2)ccn1,28.9%
14,Cc1cc(Nc2ncc(Cl)c(Nc3ccccc3S(=O)(=O)C(C)C)n2)c(OC(C)C)cc1C1CCNCC1,-65% (active)
15,CN(C)c1nc(-c2cccs2)n2nc(-c3ccco3)cc2n1,95.3%
16,CN(CCOc1ccc(CC2SC(=O)NC2=O)cc1)c1ccccn1 (centres undefined),128%
17,CC(C)(C)n1cc(-c2ccnc(NCCCNS(=O)(=O)c3ccc(Cl)cc3)c2)c(-c2cccc(O)c2)n1,-46.1% (active)
18,O=c1ccn2c(n1)OC1CC2OC1COC(c1ccccc1)(c1ccccc1)c1ccccc1 (centres undefined),89.2% [100 µM]
19,COc1cc(C2Cc3ncccc3-c3[nH]c(=O)c4cccnc4c32)cc(OC)c1OC (centres undefined),-2.08% (active)
